# In PubChem BioAssay:
# Active and inactive are the calls of the source.
# Tests used:
# [1] = optical density shifts of acrAB sulA E. coli – strain DRC41, OD650, 48 h, E. coli filamentation inducer project, primary screen (AID 1152); settings: higher = more signal, called active from +8 up or from −8 down;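 also: E. coli MC1000 strain DRC41 lacking acrAB efflux pump and sulA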
# [2] = probe aLefty1 binding on compound microarray – biochemical, small-molecule microarray, 635/667 nm fluorescence, primary screen (AID 1153); settings: higher = more signal;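 also: score merges spot fluorescence with signal-to-noise ratio from the scanned slide images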
# [3] = plasmodial surface anion channel blockers, osmotic lysis – cell-based, P. falciparum Indochina, OD700, 1 h, primary screen (AID 1154); settings: P. falciparum Indochina infected RBC osmotic lysis, higher = more signal, called active from +8 up or from −8 down
# [4] = plasmodial surface anion channel blockers, osmotic lysis – cell-based, P. falciparum Indochina, OD700, 2 h, primary screen (AID 1155);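 also: lysis reports solute entry through the parasite surface anion channel PSAC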; settings: P. falciparum Indochina infected erythrocytes, higher = more signal, called active from +8 up or from −8 down
# [5] = changes in parasitized red cell lysis, either direction – P. falciparum Indochina, OD700, 3 h, PSAC antagonist project, primary screen (AID 1156); settings: P. falciparum-infected erythrocytes, osmotic lysis, higher = more signal, called active from +8 up or from −8 down
# [6] = plasmodial surface anion channel blockers, osmotic lysis – cell-based, P. falciparum Indochina, OD700, 18 h, primary screen (AID 1157); settings: P. falciparum Indochina infected erythrocytes, osmotic lysis OD700, 18 h; higher = more signal, called active from +8 up or from −8 down
# [7] = S6 kinase pathway phospho-S6 level changes – cell-based, A549, cytoblot, luminescence, serum-stimulated, primary screen (AID 1158); settings: 5 h, higher = more signal;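 also: serum-stimulated A549 lung adenocarcinoma cells; signal is phosphorylated S6 detected by cytoblot immunostaining with HRP secondary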
# [8] = biological target: NADPH oxidase 2 (Homo sapiens) (UniProt P04839); assay: compounds shifting NOX2 Amplex Red fluorescence – cell-based, HEK293-NOX2, PMA-stimulated, NOX inhibitor project, primary screen (AID 1159); settings: 45 min, higher = more signal, called active from +8 up or from −8 down; also: test concentration not given here
# [9] = biological target: NADPH oxidase 4 (Homo sapiens) (UniProt Q9NPH5); assay: compounds shifting NOX4 Amplex Red fluorescence – cell-based, HEK293-NOX4, tetracycline-induced, NOX inhibitor project, primary screen (AID 1160); settings: HEK293-NOX4, Amplex Red H2O2 fluorescence, 45 min; higher = more signal, called active from +8 up or from −8 down
# [10] = biological target: NADPH oxidase 5 (Homo sapiens) (UniProt Q96PH1); assay: compounds shifting NOX5 Amplex Red fluorescence – cell-based, HEK293-NOX5, NOX inhibitor project, primary screen (AID 1161); settings: HEK293-NOX5, ionomycin, 45 min, higher = more signal
# [11] = compound effects on lung adenocarcinoma cell viability – A549, calcein-AM fluorescence, 48 h, basal, profiling panel (AID 1162); settings: higher = more signal; also: test concentration not given here
# [12] = compound effects on differentiated 3T3-L1 adipocyte viability – cell-based, 3T3-L1 adipocytes, calcein-AM fluorescence, 48 h, basal, profiling panel (AID 1163); settings: 3T3-L1 adipocytes viability, higher = more signal; also: test concentration not given here
# [13] = compound effects on hepatocellular carcinoma cell viability – HepG2, calcein-AM fluorescence, 48 h, basal, profiling panel (AID 1164); settings: higher = more signal; also: test concentration not given here
# [14] = compound effects on multiple myeloma cell viability – MM1S, calcein-AM fluorescence, 48 h, basal, profiling panel (AID 1165); settings: higher = more signal;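 also: viability of MM1S multiple myeloma cells under basal unstimulated conditions; test concentration not given here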
# [15] = calcein-AM signal in unstimulated myeloma cells – cell-based, calcein-AM fluorescence, 48 h, PK04 Diversity Set, profiling panel (AID 1166); settings: RPMI8226 myeloma viability, higher = more signal;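 also: cells grown under basal conditions without added stimulus; test concentration not given here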
# [16] = JC-1 mitochondrial signal, unstimulated HepG2 cells – cell-based, JC-1 fluorescence, 24 h, 100 nL compound, profiling panel (AID 1167); settings: HepG2 mitochondrial potential, higher = more signal; also: test concentration not given here
# [17] = JC-1 mitochondrial signal, unstimulated adipocytes – cell-based, JC-1 fluorescence, 3T3-L1 adipocytes, 24 h, 100 nL compound, profiling panel (AID 1168); settings: JC-1 mitochondrial fluorescence, higher = more signal, called active from +8 up or from −8 down; also: test concentration not given here
# [18] = JC-1 mitochondrial signal, unstimulated myeloma cells – cell-based, JC-1 fluorescence, RPMI8226, 24 h, 100 nL compound, profiling panel (AID 1169); settings: JC-1 mitochondrial potential fluorescence, higher = more signal; also: test concentration not given here
# [19] = JC-1 mitochondrial signal, unstimulated MM1S myeloma – cell-based, JC-1 fluorescence, 24 h, 100 nL compound, profiling panel (AID 1170); settings: MM1S mitochondrial potential, higher = more signal; also: test concentration not given here
# [20] = resazurin metabolic signal in A549 cells – cell-based, resazurin fluorescence, 24 h, PK04 Diversity Set, profiling panel (AID 1171); settings: A549 viability, higher = more signal, called active from +8 up or from −8 down; also: test concentration not given here
# NADPH oxidase 5 (Homo sapiens), sequence (Q96PH1 whole entry, looked up): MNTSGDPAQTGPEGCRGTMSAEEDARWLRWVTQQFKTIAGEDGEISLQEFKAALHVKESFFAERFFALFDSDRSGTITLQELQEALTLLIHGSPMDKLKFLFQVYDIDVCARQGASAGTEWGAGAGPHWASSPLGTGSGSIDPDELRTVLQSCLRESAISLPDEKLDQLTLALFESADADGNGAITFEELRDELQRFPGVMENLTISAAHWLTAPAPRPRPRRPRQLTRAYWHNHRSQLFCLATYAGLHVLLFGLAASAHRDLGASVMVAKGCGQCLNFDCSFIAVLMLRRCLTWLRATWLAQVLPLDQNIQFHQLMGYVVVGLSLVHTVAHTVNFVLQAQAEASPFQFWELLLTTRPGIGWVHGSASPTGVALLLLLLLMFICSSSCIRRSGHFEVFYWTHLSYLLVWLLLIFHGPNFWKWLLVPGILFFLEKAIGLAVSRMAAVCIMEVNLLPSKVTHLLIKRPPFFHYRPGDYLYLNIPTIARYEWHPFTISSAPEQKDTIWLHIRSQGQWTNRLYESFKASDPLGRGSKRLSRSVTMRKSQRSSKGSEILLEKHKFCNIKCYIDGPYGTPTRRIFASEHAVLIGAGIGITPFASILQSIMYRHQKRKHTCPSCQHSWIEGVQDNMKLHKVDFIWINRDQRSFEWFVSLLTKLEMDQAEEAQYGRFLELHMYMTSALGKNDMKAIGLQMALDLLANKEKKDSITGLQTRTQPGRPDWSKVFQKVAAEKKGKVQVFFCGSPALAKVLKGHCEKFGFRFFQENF
# NADPH oxidase 4 (Homo sapiens), sequence (Q9NPH5 whole entry, looked up): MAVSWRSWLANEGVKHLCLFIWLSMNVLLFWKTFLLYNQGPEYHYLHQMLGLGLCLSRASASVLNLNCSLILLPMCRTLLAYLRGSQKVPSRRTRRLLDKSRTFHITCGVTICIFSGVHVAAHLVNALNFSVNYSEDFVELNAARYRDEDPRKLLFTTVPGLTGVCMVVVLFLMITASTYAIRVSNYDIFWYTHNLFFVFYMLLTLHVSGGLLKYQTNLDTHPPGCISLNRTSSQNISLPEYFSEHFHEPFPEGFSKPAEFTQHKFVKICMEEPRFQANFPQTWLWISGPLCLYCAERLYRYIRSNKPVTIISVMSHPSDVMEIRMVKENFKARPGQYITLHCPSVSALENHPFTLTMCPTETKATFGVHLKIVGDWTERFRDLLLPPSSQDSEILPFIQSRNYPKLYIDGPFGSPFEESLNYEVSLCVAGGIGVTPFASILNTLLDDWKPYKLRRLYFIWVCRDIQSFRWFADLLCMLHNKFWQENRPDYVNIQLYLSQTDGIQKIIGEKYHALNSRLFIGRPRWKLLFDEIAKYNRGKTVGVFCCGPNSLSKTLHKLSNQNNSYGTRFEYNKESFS
# NADPH oxidase 2 (Homo sapiens), sequence (P04839 whole entry, looked up): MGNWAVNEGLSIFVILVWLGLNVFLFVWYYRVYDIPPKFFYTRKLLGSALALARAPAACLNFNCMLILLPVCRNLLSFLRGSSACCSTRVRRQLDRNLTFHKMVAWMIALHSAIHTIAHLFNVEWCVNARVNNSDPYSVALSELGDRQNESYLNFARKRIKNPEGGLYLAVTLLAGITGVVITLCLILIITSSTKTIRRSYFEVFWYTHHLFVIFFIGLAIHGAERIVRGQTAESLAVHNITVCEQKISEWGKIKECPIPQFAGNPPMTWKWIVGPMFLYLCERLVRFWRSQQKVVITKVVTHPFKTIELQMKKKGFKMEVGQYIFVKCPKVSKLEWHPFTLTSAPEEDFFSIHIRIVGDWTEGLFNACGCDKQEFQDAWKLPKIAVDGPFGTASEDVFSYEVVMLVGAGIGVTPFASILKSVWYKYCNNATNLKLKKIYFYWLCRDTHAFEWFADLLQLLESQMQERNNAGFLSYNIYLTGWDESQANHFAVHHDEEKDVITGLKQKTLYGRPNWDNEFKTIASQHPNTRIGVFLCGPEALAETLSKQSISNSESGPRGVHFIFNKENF
SMILES,z-score [1],composite z-score [2],z-score [3],z-score [4],z-score [5],z-score [6],z-score [7],z-score [8],z-score [9],z-score [10],z-score [11],z-score [12],z-score [13],z-score [14],z-score [15],z-score [16],z-score [17],z-score [18],z-score [19],z-score [20]
CC(C)C[C@@H]1NC(=O)[C@@]23C(=O)N[C@@H](Cc4ccccc4)C2[C@H](C)[C@@]2(C)O[C@H]2C3/C=C/C/C=C\CNC(=O)[C@@H](CC(C)C)NC1=O (stereo not given in full),-0.664 (inactive),0.0774,1.44 (inactive),-0.172 (inactive),0.0094 (inactive),-0.0134 (inactive),0.0885,0.063 (inactive),0.41 (inactive),-3.22,0.939,0.703,-0.293,-0.549,-0.361,-0.046,-0.618 (inactive),-0.955,1.28,1.31 (inactive)
CC(c1ccccc1)C(O)C1C=CC2C(=O)N(c3ccccc3)C(=O)C2N1Nc1ccc(C#N)cc1 (stereo not given),1.16 (inactive),0.379,14 (active),1.58 (inactive),0.832 (inactive),0.264 (inactive),1.38,-1.9 (inactive),-4.04 (inactive),-2.65,1.71,-0.582,1.49,0.401,-0.0442,-0.372,0.0393 (inactive),-0.0416,0.222,0.413 (inactive)
CN(C)CCCC[C@@H]1NC(=O)[C@H]2C[C@@H](C(=O)O)[C@@H](c3cccc(OCCO)c3)N2C1=O,0.0804 (inactive),0.393,7.58 (inactive),0.945 (inactive),-5.21 (inactive),0.424 (inactive),0.479,-2.73 (inactive),-3.04 (inactive),-1.4,-0.17,0.174,0.41,-3.21,0.584,0.773,-0.829 (inactive),-0.786,-0.713,0.618 (inactive)
CCOC(=O)C[C@H]1[C@H](OC(=O)c2ccc(-c3ccccc3)cc2)[C@@H](NC(=O)c2ccc3ccccc3c2)c2cc(OCCCO)ccc2N1C(=O)c1ccccc1,-0.966 (inactive),0.0691,0.398 (inactive),0.134 (inactive),-0.337 (inactive),0.407 (inactive),0.263,-2.38 (inactive),-1.62 (inactive),-0.532,-0.9,0.237,-0.307,-0.438,-0.322,0.762,-0.0421 (inactive),0.483,-0.108,0.231 (inactive)
COc1ccc([Si](C)(C)[C@@H]2[C@@H](CC(=O)N(CCO)Cc3ccccc3)O[C@]3(C(=O)N(Cc4ccc(N5CCC5=O)cc4)c4ccccc43)[C@H]2C)cc1,1.12 (inactive),-0.399,6.38 (inactive),0.924 (inactive),-0.709 (inactive),-1.27 (inactive),0.838,1.53 (inactive),1.41 (inactive),3.52,-0.361,2.28,-1.34,-1.28,-3.15,0.768,1.95 (inactive),-0.944,-0.83,-1.37 (inactive)
